Compounds with a hit are over-represented: about 19% of the library has one in this group of screens.
DT40 TDP1 no CPT – qHTS for Inhibitors of human tyrosyl-DNA phosphodiesterase 1 (TDP1): qHTS in cells in absence of CPT. DT40 Tdp1-/- hTDP1 cells, no CPT, ATP luminescence, 48 h. Potency, µM (titrated, usually from 46.2 µM), for inactives: at the highest dose activity change, negative = growth inhibition, actives largely listed as inhibitors. actives 15% (n = 420,000); further: nearly all actives have a fitted effect of over 55% in size
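Camptothecin absent (DMSO only). Human TDP1-complemented DT40 knockout cells, 400 cells/well, 37 °C for minimum 48 hr; ATP measured via CellTiter-Glo, 30 min dark incubation, luminescence.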
TDP1 cell CPT – qHTS for Inhibitors of human tyrosyl-DNA phosphodiesterase 1 (TDP1): qHTS in cells in presence of CPT; chicken DT40 Tdp1-/-;hTDP1 cells + 20 nM CPT, ATP luminescence, 48 h; Potency, µM (top dose mostly 46.2 µM), for inactives: at the highest dose activity change, negative = growth inhibition, hits mostly inhibitors; actives 12% (n = 420,000); further: nearly all actives have a fitted effect of over 55% in size
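Chicken DT40 Tdp1-/- cells complemented with human TDP1, 400 cells/well, exposed to compounds plus 20 nM camptothecin for at least 48 h at 37 C; viability read as ATP content by CellTiter-Glo luminescence.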
HT1080NT lethal – qHTS for induction of synthetic lethality in tumor cells producing 2HG: qHTS for the HT-1080-NT fibrosarcoma cell line; actives 1.6% (n = 360,000); HT-1080-NT fibrosarcoma viability, CellTiter-Glo ATP luminescence, 48 h; AID 686970, 2013; Potency, µM (titrated, usually from 46.1 µM), for the others: at the top dose activity, negative = less viability, usual class: cytotoxic;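 further: NT is the 2HG producing partner of a matched IDH1 knockdown line; 0% = DMSO-treated cells and -100% = media-only wells without cells; nearly all actives have a fitted effect of over 55% in size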
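Luminescent CellTiter-Glo readout after 48 hours of compound exposure at 37 degrees C defined viability of HT-1080-NT cells. Activity was normalized to DMSO wells and cell-free media wells; concentration-response curves were fitted and assigned curve classes.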
HT1080 IDH1KD tx – qHTS for induction of synthetic lethality in tumor cells producing 2HG: qHTS for the HT-1080-IDH1KD cell line; HT-1080 IDH1 knockdown viability, ATP luminescence, 48 h; Potency, µM (highest dose often 46.1 µM), without a hit: at the top dose activity, negative = toxicity, actives largely listed as cytotoxic; actives 2% (n = 360,000); AID 686971, 2013;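 further: 0% = DMSO wells and -100% = cell-free medium wells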
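Using the IDH1-knockdown HT-1080 line run in the same batch and compound series as the NT line, viability after 48 h at 37 °C was determined by CellTiter-Glo luminescence and expressed as % activity.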
KB-V1 MDR tox – qHTS assay for MDR1-selective chemotherapeutics: Primary screen using the drug-selected MDR subline cells KB-V1 | KB-V1 MDR cells viability, CellTiter-Glo, 72 h | Potency, µM (highest dose often 46.1 µM), usual class: cytotoxic | actives 3.4% (n = 400,000); further: nearly all actives have a fitted effect of over 60% in size
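KB-V1 MDR subline cells in DMEM (phenol-red free, 10% FBS) exposed to compounds in qHTS concentration series for 72 h at 37 degrees C. Viability read by CellTiter-Glo luminescence; concentration-effect curves fitted after normalization and correction.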
KB-3-1 cytotox – qHTS assay for MDR1-selective chemotherapeutics: Primary screen using the parental adenocarcinoma cell KB-3-1; actives 1.4% (n = 400,000); Potency, µM (highest dose often 46.1 µM), actives largely listed as cytotoxic; KB-3-1 viability, CellTiter-Glo ATP luminescence, 72 h; further: nearly all actives have a fitted effect of over 60% in size
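Cytotoxicity in the drug-sensitive parental line KB-3-1 was scored as loss of CellTiter-Glo luminescence following 72 h incubation with compound. Values come from curve fitting of normalized concentration-response data.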
Numbers without * were called inactive; i = inactive; u = inconclusive; x = no result given; [ ] = another dose, or the depositor's remark. The call rests on the fitted dose curve; in most records, active means well fitted curve in the direction sought with a large enough effect; inconclusive means small, poorly fitted or top-dose-only effect, or another doubt; inactive means no such curve, though single readings can be large; an effect the other way counts as inactive or inconclusive. Unless noted, on the % scale 0 is the no-effect control and ±100 the full control effect; potency means the concentration at half of the fitted maximal effect.

SMILES | DT40 TDP1 no CPT | TDP1 cell CPT | HT1080NT lethal | HT1080 IDH1KD tx | KB-V1 MDR tox | KB-3-1 cytotox
CC[C@]12C(=O)N(C)C[C@H]([C@@H]3C(=O)N(C)C(=O)[C@@H]31)N2C(=O)c1ccc(C)cc1 | -8.8% | 7.5% | 9.8% | 4.1% | i | i
O=C(N/N=C/c1cccc([N+](=O)[O-])c1)c1cccc2cc[nH]c12 | -25.8% | -11.9% | -9.2% | -4.2% | i | i
Cc1ccc(S(=O)(=O)CCC(=O)NCCN2C(=O)S/C(=C\c3ccccc3)C2=O)cc1 | u | u | -8.1% | -12.1% | 11.6µM* | i
N#Cc1ccc(OCC(=O)N(C2CCCCC2)C2CCS(=O)(=O)C2)cc1 (stereo unspecified) | 2.6% | -5.8% | -10.8% | 9.3% | i | i
O=c1cc(-c2ccccc2)[nH]c2cc(Cl)ccc12 | 0.731µM* | 0.461µM* | 0.517µM* | 0.581µM* | u | u
COc1ccc(-c2nn(-c3ccccc3)cc2CNC[C@H]2O[C@@H](n3cnc(C(N)=O)n3)[C@H](O)[C@@H]2O)cc1 | -28.9% | -10.9% | -6.1% | 4.3% | i | i
O=C(c1ccc2c(c1)OCO2)N(CC1CCCO1)C1(C(=O)NC2CCCCC2)CCCCC1 (stereo unspecified) | u | u | 9.8% | 2.7% | u | i
Cc1cc(C)cc(NC(=S)N2CCC(NC(=O)c3ccccc3C)CC2)c1 | -18.6% | -10.6% | 0.0% | 0.2% | i | i
COc1ccc(C(=O)Nc2nc(-c3nnn(-c4cc(OC)ccc4OC)c3C)ns2)cc1 | 16.4µM* | 16.4µM* | x | x | i | i
O=C(NCC(c1ccco1)N1CCN(c2ccccc2F)CC1)c1ccco1 (stereo unspecified) | u | -23.5% | 4.6% | 0.2% | i | i
CCOc1ccccc1-c1noc(CSc2nnc(-c3ccccc3)n2-c2cccc(C)c2)n1 | 20.6µM* | u | x | x | i | i
Cc1ccc(-c2cn3cccnc3n2)cc1NC(=O)c1ccc(Br)o1 | -20.9% | -19.1% | 2.8%[9.24 µM] | u | i | i
Cn1cccc1C(=O)N/N=C/c1c(Cl)cccc1Cl | -15.8% | -28.0% | 0.5% | 0.3% | i | i
Cc1nc(NCc2c(F)cccc2F)sc1-c1ccn(CCN2CCOCC2)n1 | -8.5% | 10.2% | x | x | x | x
COc1ccccc1N(Cc1ccccc1)S(=O)(=O)c1cccc(C(=O)Nc2cc(C)ccn2)c1 | 25.9µM* | u | -24.3% | u | i | 16.4µM*
CC(C)CCC(CCN1CCOCC1)c1ccc2c(c1)OCO2 (stereo unspecified) | u | u | -26.7% | u | 20.6µM* | i
O=C(c1cnn2c1NC(c1ccc(Br)cc1)CC2C(F)(F)F)N1CCN2CCCC2C1 (stereo unspecified) | u | 18.4µM* | u | u | i | i
COCCNC(=O)c1c[nH]c2ccc(S(=O)(=O)Nc3ccccc3F)cc2c1=O | -0.6% | -21.0% | -12.0% | -12.6% | i | i
Cc1cc(C)c(S(=O)(=O)Nc2ccc3oc4c(c3c2)CCCC4)cc1C | u | 16.4µM* | x | x | i | i
c1ccc2c(C[C@@H]3CNCCN3CCCCC3CCCCC3)cccc2c1 | u | u | 4.0% | 3.0% | i | i
O=C(CSc1cccc[n+]1[O-])NC1CCCCC1 | -9.7% | -9.6% | -3.2% | -3.7% | i | i
COc1ccc(C(=O)NCc2ccccc2)cc1S(=O)(=O)N1CCCc2ccccc21 | u | 15.8µM* | -5.7% | -18.8% | i | i
CCc1cc(C(=O)OC)c(NC(=O)CN2CCN(C(=O)C3CCCO3)CC2)s1 (stereo unspecified) | -24.1% | -28.5% | 0.3% | -2.1% | i | i
COc1ccc(C2(C)CC(=O)NC2=O)cc1 (stereo unspecified) | 22.9% | -11.4% | 20.5% | 12.0% | i | i
CCCc1cc(=O)oc2cc(OCC(=O)NCCN3CCOCC3)c(Cl)cc12 | 16.4µM* | 23.1µM* | -2.9% | -0.8% | i | i
SMILES | DT40 TDP1 no CPT | TDP1 cell CPT | HT1080NT lethal | HT1080 IDH1KD tx | KB-V1 MDR tox | KB-3-1 cytotox
O=C(CN1CCN(CC(=O)Nc2ccccc2F)CC1)Nc1ccc(Cl)c(C(F)(F)F)c1 | 6.51µM* | 7.31µM* | x | x | i | i
Cc1nn(-c2ccccc2)c2nc(N)c(C#N)c(-c3ccc(O)c(O)c3)c12 | u | u | u | u | i | u
O=C(CSc1nnc(-c2ccco2)n1CC1CCCO1)c1ccc(F)cc1 (stereo unspecified) | 20.6µM* | 18.4µM* | -9.7% | u | i | i
Cc1cc(C(=O)N2CCCC(C(=O)c3ccc4ccccc4c3)C2)n(C)n1 (stereo unspecified) | 20.6µM* | u | -12.9% | -18.2% | i | i
COc1cccc(NS(=O)(=O)c2ccc3[nH]cc(C(=O)NCCc4ccc(C)cc4)c(=O)c3c2)c1 | 16.4µM* | 14.6µM* | x | x | x | x
CCOc1ccc2oc(=O)cc(CN3CCN(C(=O)c4ccc(Cl)cc4)CC3)c2c1 | 20.6µM* | u | x | x | x | x
O=C(C(Cc1ccccc1)N1C(=O)c2ccccc2C1=O)N1c2ccccc2CCc2ccccc21 (stereo unspecified) | 6.51µM* | 11.6µM* | -15.9% | -27.7% | u | i
COc1ccc(CCC(=O)NNC(=O)Nc2ccccc2Cl)cc1 | 3.4% | -2.0% | -4.3% | -4.9% | i | i
CC1=C([N+](=O)[O-])C(c2ccc(Cl)cc2)NC(=O)N1C (stereo unspecified) | 5.8µM* | 6.51µM* | 0.4% | -3.9% | i | i
COc1cc(/C=N/NC(=O)CNC(=O)c2ccncc2)ccc1O | 16.0% | 7.5% | 5.3% | 14.4% | i | i
O=C(CS(=O)(=O)c1cccc2nsnc12)NCc1ccccc1Cl | u | -29.9% | x | x | i | i

Screens: PubChem, National Center for Advancing Translational Sciences (NCATS)
